From PubChem
This excerpt belongs to a sample that is enriched for hits.
Pf Dd2 inh: inhibitors of Plasmodium falciparum Dd2 growth; 4.3% of 120,000 active; P. falciparum Dd2 growth, SYBR Green, 72 h; Potency, µM (top dose mostly 28.9 µM), without a hit: at the top dose activity, negative = inhibition, actives largely listed as inhibitors; active = well fitted inhibition curve with a large enough effect;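 also: plate controls were DMSO vehicle for no effect and reference drug for full effect; nearly all actives have a fitted effect of over 65% in size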
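Readout: SYBR Green fluorescence, 485 nm excitation, 535 nm emission, after ~16 h lysis at 37C. Before that, Dd2-infected red cells (2.5% hematocrit) grew 72 h with compound, 29 uM top final concentration.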
* = called active by the depositor; [ ] = dose if it differs, or a comment. Potency is read from the fitted curve at half-maximal effect.

Screening CN(C)C[C@@H]1CN(S(C)(=O)=O)C[C@H]1NC(=O)CC1=CCCCC1 returned Pf Dd2 inh -16%.
Screening CC(C)N1C[C@H](O)C[C@H]1c1nnc2n1CCN(C(=O)Cc1cccc(F)c1)CC2 returned Pf Dd2 inh -14%.
Screening CC(=O)N1CCCC1c1nc(C2CN(C(=O)CCn3cc(C)cn3)C2)no1 (centres undefined) returned Pf Dd2 inh 12%.
COCC(=O)NC[C@H]1OC[C@@H](NCc2ccc(C)cc2)[C@@H]1O was read as Pf Dd2 inh 11%[44.1 µM].
O=C(NCc1cccs1)c1nc(-c2ccsc2)c2ccccn12 was read as Pf Dd2 inh inactive.
Screening CN(Cc1ccc(-n2cccn2)cc1)C(=O)CCn1nnnc1CN1CCOCC1 returned Pf Dd2 inh -5%.
`Cc1ccccc1OCC(=O)N1C[C@@H](CN2CCCCC2)[C@@H](CO)C1` gave Pf Dd2 inh inactive.
Screening CC(=O)Nc1cc(C(=O)N2CCC(C)CC2)c2ccc(C)nc2c1 returned Pf Dd2 inh -10%.
Screening COc1ccc(-c2nnc(SCc3cccc(Cl)c3)o2)cc1 returned Pf Dd2 inh 44%.
For CCn1cc2nc(SCc3cccc(C)c3)n(CCc3ccccc3)c(=O)c2n1 the results were Pf Dd2 inh inactive.
Screening Cc1ccc(C(=O)N2CCN(C(=O)c3nnn4c3COC(c3ccc(F)cc3)C4)CC2)cc1C (centres undefined) returned Pf Dd2 inh 7.1µM*.
`Clc1ccccc1-c1nc(Nc2ccccc2)nc2ccc(Br)cc12` gave Pf Dd2 inh -17%.
`Cn1cc(CN2CCN(C(=O)Cc3ccccc3)CC2)ccc1=O` gave Pf Dd2 inh 0%.
Screening CN(CC1CCOCC1)S(=O)(=O)Cc1ccccc1Cl returned Pf Dd2 inh inactive.
Screening COc1ccc(OC(=O)CSc2nnc(-c3ccc(F)cc3)o2)cc1 returned Pf Dd2 inh 14%.
Screening CC(C)Oc1ccc(CN2C(=O)C3(CCOCC3)CC2c2nnnn2C(C)(C)C)cc1 (centres undefined) returned Pf Dd2 inh -16%.
Screening CCCN(CC1CCOC1)S(=O)(=O)c1cccc(Cl)c1 (centres undefined) returned Pf Dd2 inh 41%[5.79 µM].
`CCOc1ccccc1NC(=O)C[C@H]1NC(=O)c2ccccc2NC1=O` gave Pf Dd2 inh -8%.
Screening Cc1cc(OCC(O)CN2CCN(c3cccc(Cl)c3)CC2)ccc1Cl (centres undefined) returned Pf Dd2 inh -5%.
`O=C(NCc1ccncc1)c1ccc2c(c1)OCCN(c1ccccc1)C2` gave Pf Dd2 inh -17%[44.1 µM].
For CCCCN(C(=O)C1CCC(CNS(=O)(=O)c2cccc3nsnc23)CC1)c1ccccc1 (centres undefined) the results were Pf Dd2 inh 2.2µM*.
Screening COC[C@@H]1CCCN1Cc1cc2ccc(C)cc2nc1-c1ccc(OC)cc1 returned Pf Dd2 inh 14µM*.
C#CCNC(=O)c1nc(-c2ccc([S+](C)(=O)[O-])cc2)c2cnccn12 was read as Pf Dd2 inh inactive.
Cc1ccoc1-c1nc2ccncc2[nH]1 was read as Pf Dd2 inh -3%[44.1 µM].
For CN1c2cc(C(=O)N3CCN(C4CCCCC4)CC3)ccc2C(=O)N2CCCCC21 (centres undefined) the results were Pf Dd2 inh -9%.
`CC(C)Oc1cccc(-c2n[nH]c3c2CC(=O)N(CCOc2ccccc2)C3)c1` gave Pf Dd2 inh 8.9µM*.
For COc1ccc(CNC(=O)[C@H]2CCC[C@H]2NC(=O)c2ccc(OC)nc2)cc1 the results were Pf Dd2 inh -11%.
Cc1nc(C(=O)N2CC(F)(F)C[C@H]2c2nnc(C3CC3)o2)co1 was read as Pf Dd2 inh -18%.
`CCOC1CCOC2(CCN(C(=O)c3ccoc3)CC2)C1` (centres undefined) gave Pf Dd2 inh 18%.
For CC1CCN([C@@H]2[C@H](O)[C@H](CO)O[C@@H]2CNC2CCCCC2)CC1 the results were Pf Dd2 inh inactive.
c1ccc(CN2Cc3[nH]cnc3C[C@H]2c2nc(-c3ccncc3)no2)cc1 was read as Pf Dd2 inh 10µM*.
For Cc1ccccc1C(=O)N1CCCN(c2nnc3ccc(Cl)cn23)CC1 the results were Pf Dd2 inh inactive.
Cc1ccc(N2CCN(S(=O)(=O)c3ccc(Cl)c4ccccc34)CC2)c(C)c1 was read as Pf Dd2 inh 17%.
Screening CC(C)Oc1ccc(CNC(=O)c2noc(-c3ccccc3F)n2)cc1 returned Pf Dd2 inh -10%.
COc1ccc(C)cc1C(=O)N1CC(=O)N(c2cccc(Cl)c2)CC1C (centres undefined) was read as Pf Dd2 inh -22%.
COC(=O)CC1Oc2ccccc2-n2cc(-c3ccc(Cl)cc3)nc21 (centres undefined) was read as Pf Dd2 inh 3.5µM*.
`O=C(COc1ccccc1)N(Cc1cccnc1)c1nc2c(F)cc(F)cc2s1` gave Pf Dd2 inh -8%.
`O=C(NCC1CC1)c1nc2c(o1)CCN(Cc1cccc(O)c1)CC2` gave Pf Dd2 inh inactive.
